Records with an inconclusive call do not appear. Where a call stands in place of a potency, no number is given. The source made the active and inactive calls. The call rests on the fitted dose curve; in most records, active means well fitted inhibition curve with a large enough effect; inconclusive means small, poorly fitted or top-dose-only effect; inactive means no such curve, though single readings can be large or run the other way.
Target: Tumor susceptibility gene 101 protein (Homo sapiens) (UniProt Q99816)
Assay: qHTS Assay for Iinhibitors of HIV-1 Budding by Blocking the Interaction of PTAP/TSG101: Hit Validation in TR assay
Summary of the method: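 Texas Red-PTAP peptide (50 nM) binding to Tsg101 binding domain (10 uM), both final, in pH 7.5 HEPES buffer, read as polarization after 20 min at room temperature; compounds pinned before peptide addition.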

Tumor susceptibility gene 101 protein (Homo sapiens), sequence (Q99816 whole entry, looked up): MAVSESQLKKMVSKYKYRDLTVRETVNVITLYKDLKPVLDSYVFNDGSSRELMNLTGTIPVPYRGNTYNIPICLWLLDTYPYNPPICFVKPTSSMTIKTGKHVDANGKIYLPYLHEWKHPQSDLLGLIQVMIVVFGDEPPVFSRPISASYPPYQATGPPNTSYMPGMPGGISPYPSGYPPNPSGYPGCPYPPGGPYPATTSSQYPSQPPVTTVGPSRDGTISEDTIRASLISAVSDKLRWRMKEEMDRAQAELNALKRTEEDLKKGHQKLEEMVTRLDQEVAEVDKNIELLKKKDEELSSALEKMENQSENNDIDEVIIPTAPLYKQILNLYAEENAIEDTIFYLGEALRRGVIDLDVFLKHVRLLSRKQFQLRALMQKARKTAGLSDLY

Structure (SMILES): Cn1c(=O)c(Nc2ccc(O)cc2)c2c3c(cccc31)C(=O)c1ccccc1-2
- Potency: inactive

Structure (SMILES): COc1cccc(C(=O)c2sc3nc(-c4ccccc4)cc(C(F)(F)F)c3c2N)c1
- Potency: inactive

Structure (SMILES): c1ccc2[nH]c3cc4ncnc4cc3nc2c1
- Potency: inactive

Structure (SMILES): Cc1cc2nc3c(=O)n(C4CCCCC4)c(=O)[nH]c3nc2cc1N
- Potency: inactive

Structure (SMILES): COC(=O)c1cc2c(N)c(C(=O)c3ccc(Cl)cc3)sc2nc1C(OC)OC
- Potency: inactive

Structure (SMILES): COC(=O)CN1C(=S)N(c2ccc(OC)cc2)C(=O)/C1=C/c1ccc(N2CCOCC2)cc1
- Potency: inactive

Structure (SMILES): CC1CCCN(Cc2c(O)ccc3c2O/C(=C\c2ccco2)C3=O)C1 (centres undefined)
- Potency: inactive

Structure (SMILES): O=c1[nH]c(=O)n(-c2cc(Br)c(O)c(Br)c2)cc1Br
- Potency: inactive

Structure (SMILES): Cc1c(C(=O)N(C)c2cccc(C(F)(F)F)c2)sc2nc3n(c(=O)c12)CCCCC3
- Potency: inactive

Structure (SMILES): O=C(O)c1cc(O)c2c(c1)C(=O)c1cccc(O)c1C2=O
- Potency: inactive

Structure (SMILES): NC(=O)c1ccccc1NCC(=O)c1ccc(F)cc1
- Potency: inactive

Structure (SMILES): CC[C@@]1(C(=O)OC)N[C@H](CN(C)C(=O)c2ccc(C)cc2)[C@@H]2C(=O)N(Cc3ccccc3)C(=O)[C@@H]21
- Potency: inactive

Structure (SMILES): CC1CCCN(c2nc3ccccc3nc2C(C#N)S(=O)(=O)c2ccccc2)C1 (centres undefined)
- Potency: inactive

Structure (SMILES): Cc1ccc(CNC(=O)C2CCCN(S(=O)(=O)c3c(C)[nH]c(=O)[nH]c3=O)C2)cc1 (centres undefined)
- Potency: inactive

Reference: PubChem BioAssay AID651599 (National Center for Advancing Translational Sciences (NCATS), 2012)
